Laboratory results reported in PubChem BioAssay (NCATS).
Several values for one entry are separate records, joined by “and”; a condition that tells them apart may be missing. Identical values can stand only once. Values without a mark were called inactive. Results filed as inconclusive are left out. Entries that show only a call come without a potency. Activity calls are given as the source filed them. Unless noted, calls come from the whole dose curve; as a rule, active = well fitted curve in the direction sought with a large enough effect; inconclusive = small, poorly fitted or top-dose-only effect, or another doubt; inactive = no such curve, though single readings can be large; an effect the other way counts as inactive or inconclusive.

Experiments:
[1] = Cell Viability - LYMP2-001 (AID 921);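 note: cells exposed to compound for 24 h at 37 °C; nearly all actives have a fitted effect of over 70% in size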; note: potency is the fitted concentration of half-maximal effect
Source text: (§1) NIH Chemical Genomics Center [NCGC]
(§2) NIH Molecular Libraries Screening Centers Network [MLSCN]
(§3) National Institutes of Environmental Health Sciences [NIEHS]
(§4) National Toxicology Program [NTP]
(§5) We have developed a 1536-well cell-based assay for quantitative high throughput screening (qHTS) against a number of cell lines to determine in vitro cytotoxicity of small molecules. This particular assay uses a human lymphoblastoid cell line (LYMP2-001) purchased from Coriell Institute for Medical Research.
(§6) NCGC Assay Protocol Summary:
(§7) The CellTiter-Glo luminescent cell viability assay (Promega) is a homogeneous method to measure the number of viable cells in culture. The end point readout of this assay is based on quantitation of intracellular ATP, an indicator of metabolic activity, using the luciferase reaction. Luciferase catalyzes the oxidation of beetle Luciferin to oxyluciferin and light in the presence of ATP. The luminescent signal is proportional to amount of ATP present.
(§8) Using the CellTiter-Glo luminescent cell viability assay, the amount of cellular ATP was measured in the lymphoblastoid cell line with complete culture medium following compound treatment for 24 hours. The assay was performed in opaque white Kalypsys 1536-well plates. In the screen, tetraoctylammonium bromide was used as positive control. Library compounds were measured for their ability to cause acute toxicity in the cell line, as reflected by a decrease in intracellular ATP levels, in a concentration-dependent manner. […] AC50 values were determined from concentration-response data modeled with the standard Hill equation.
(§9) qHTS protocol for CellTiter Glo lymphoblastoid cellular assay
(§10) [Step] [Parameter] [Value] [Description]
(§11) 1. Reagent; 5 uL; 2500 lymphoblastoid cells/well
(§12) 2. Time; 5 hr; 37 C incubation
(§13) 4. Controls; 23 nL; Tetraoctylammonium bromide 6.4pM to 92 uM
5. Time; 24 hr; 37 C incubation
(§14) 6. Reagent; 5 uL; CellTiter Glo reagent
(§15) 7. Time; 30 min; Room Temperature
(§16) 8. Detection; Luminescence; Viewlux plate reader
(§17) Keywords: cell viability, cytotoxicity, lymphoblastoid cell line, luminescence, NTPHTS, NTPHTS_NCGC, NIEHS, DSSTox, MLSMR, MLSCN, NIH Roadmap, qHTS, NCGC

[2] = MultiTox-Fluor Cytotoxicity Assay - LYMP1-001 - Dead Cells (AID 946); note: potency is the fitted concentration of half-maximal effect
Procedure, shortened: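 Cytotoxicity as increased dead-cell protease fluorescence (bis-AAF-R110, 485/520 nm), read 60 min after MultiTox-Fluor reagent. Human lymphoblastoid line exposed 16 h; Hill-fitted AC50, with DMSO as 0% and 15 uM tetraoctylammonium bromide as 100%.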

[3] = MultiTox-Fluor Cytotoxicity Assay - LYMP1-001 - Live Cells (AID 947); note: potency is the fitted concentration of half-maximal effect
[4] = Cell Viability - LYMP1-002 - Assay at 16 hr (AID 948); note: potency is the fitted concentration of half-maximal effect
Source text: as §1, §2, §3, §4
as §5, with “(LYMP1-002)” for “(LYMP2-001)”
as §6, §7
as §8, with “16” for “24”
as §9, §10, §11, §12, §13
5. Time; 16 hr; 37 C incubation
as §14, §15, §16, §17

[5] = qHTS Assay for Identification of Small Molecule Agonists for Thrombopoietin (TPO) Signaling Pathway (AID 917)
Procedure, shortened: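 Reporter: GpIIb promoter–luciferase in murine Ba/F3 expressing human TPO receptor. Pre-starved of IL-3 overnight; compounds with 26 pM TPO, 24 hrs, 37 C/5% CO2; luminescence read.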

[6] = Confirmation and Secondary Assay for Modulators of Hemoglobin Beta Chain Splicing at IVS2 705 locus (AID 930);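 note: HeLa cells stably expressing the EGFP-705 splicing reporter; GFP fluorescence per well restored by corrected splicing of the IVS2-705 intron in EGFP; series mostly up to about 46 µM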
Procedure, shortened: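 HeLa cells stably carrying EGFP interrupted by mutant beta-globin intron 2 (IVS2-705) treated 2 days at 37C with compound; 500 nM antisense PNA as control. Correct splicing read as total peak GFP intensity per well by laser-scanning cytometry.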

[7] = target: Muscarinic acetylcholine receptor M1 (Rattus norvegicus) (UniProt P08482); test: qHTS Assay for Antagonists of Acetylcholine Muscarinic M1 Receptor: Kinetic Measurement of Intracellular Calcium Response (AID 943); note: nearly all actives have a fitted effect of over 75% in size; note: potency is the fitted concentration of half-maximal effect
Chain of Muscarinic acetylcholine receptor M1 (Rattus norvegicus) (P08482 whole entry, looked up): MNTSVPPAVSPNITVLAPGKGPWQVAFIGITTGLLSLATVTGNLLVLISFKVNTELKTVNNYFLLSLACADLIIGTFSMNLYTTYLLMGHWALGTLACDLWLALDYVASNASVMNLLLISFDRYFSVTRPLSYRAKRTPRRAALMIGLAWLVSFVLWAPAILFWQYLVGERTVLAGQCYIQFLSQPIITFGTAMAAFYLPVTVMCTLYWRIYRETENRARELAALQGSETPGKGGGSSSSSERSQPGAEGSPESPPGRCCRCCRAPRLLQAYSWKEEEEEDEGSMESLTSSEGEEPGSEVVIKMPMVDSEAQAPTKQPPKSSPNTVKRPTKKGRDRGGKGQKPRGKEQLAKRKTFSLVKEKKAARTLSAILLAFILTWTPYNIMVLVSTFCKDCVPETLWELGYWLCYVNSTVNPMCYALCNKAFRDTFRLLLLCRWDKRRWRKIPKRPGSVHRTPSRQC
Procedure, shortened: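 CHO cells expressing rat M1 receptor, Fluo-4 loaded, preincubated 10 min with compound, then stimulated with EC80 carbachol (100 nM final). Kinetic calcium fluorescence over 4 min; response taken as peak over basal signal.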

[8] = target: Pyruvate kinase (Leishmania mexicana) (UniProt Q27686); test: qHTS Validation Assay for Inhibitors of Leishmania Mexicana Pyruvate Kinase (AID 945)
Chain of Pyruvate kinase (Leishmania mexicana) (Q27686 2-499 E452W): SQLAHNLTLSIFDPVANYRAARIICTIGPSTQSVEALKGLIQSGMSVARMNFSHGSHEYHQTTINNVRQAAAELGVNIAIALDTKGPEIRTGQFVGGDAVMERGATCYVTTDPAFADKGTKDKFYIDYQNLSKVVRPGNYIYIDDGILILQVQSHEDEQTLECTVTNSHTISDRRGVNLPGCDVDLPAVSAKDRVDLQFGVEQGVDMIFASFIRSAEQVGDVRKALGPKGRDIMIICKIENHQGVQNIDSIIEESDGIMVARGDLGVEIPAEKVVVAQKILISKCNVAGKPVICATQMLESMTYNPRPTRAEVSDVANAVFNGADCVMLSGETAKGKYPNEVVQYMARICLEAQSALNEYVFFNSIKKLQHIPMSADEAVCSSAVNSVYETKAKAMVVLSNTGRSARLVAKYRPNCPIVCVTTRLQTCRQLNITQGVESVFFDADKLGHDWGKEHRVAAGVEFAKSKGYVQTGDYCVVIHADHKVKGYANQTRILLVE
Procedure, shortened: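 Eight-point qHTS titrations in triplicate, data normalized to DMSO neutral control. Reaction: 0.2 nM LmPYK E451W mutant, 0.5 mM PEP, 0.1 mM ADP, 7 mM MgCl2, pH 7.2, one hour at room temperature; luminescent ATP detection.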

[9] = qHTS Assay for Identification of Small Molecule Agonists for Hypoxia Response Element Signaling Pathway (AID 914; active = well fitted activation curve with a large enough effect in the signal ratio, with a control signal flat, not every such curve was filed as active; the % refers to the signal ratio); settings: ME-180 (cervical carcinoma) HRE-bla reporter, beta-lactamase ratio, CoCl2, 17 h; hits give high values
Procedure, shortened: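 HRE-bla ME-180 cells with beta-lactamase reporter under hypoxia response element, compounds with EC50 CoCl2 for 17 hours at 37 C. CCF4 substrate, 460nm/530nm emission ratio gave %Activity; AC50 from titration series.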

[10] = target: Muscarinic acetylcholine receptor M1 (Rattus norvegicus) (UniProt P08482); test: qHTS Assay for Antagonists of Acetylcholine Muscarinic M1 Receptor: Measurement of IP-One Response (AID 944); note: nearly all actives have a fitted effect of over 75% in size; note: potency is the fitted concentration of half-maximal effect
Procedure, shortened: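 CHO cells stably expressing rat M1, pretreated 10 min with compound, then stimulated 30 min with carbachol at EC80 (200 nM) in LiCl-containing buffer pH 7.4; IP1 accumulation read by HTRF competition (665/620 nm).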

**Q.** For `CNC(=O)Oc1cccc2ccccc12`, which Potency [1] is on record?
**A.** The Potency was “inactive”.

**Q.** What about the Potency [2] of the same molecule?
**A.** Its Potency is “inactive”.

**Q.** And the Potency [3]?
**A.** The Potency was “inactive”.

**Q.** And the Potency [4]?
**A.** The Potency was “inactive”.

**Q.** For `CCCCCCCCC(=O)NCc1ccc(O)c(OC)c1`, which outcome [5] is on record?
**A.** The outcome was “inactive”.

**Q.** What about the outcome [6] of the same molecule?
**A.** Its outcome is “inactive”.

**Q.** What about the Potency [7] of the same molecule?
**A.** The Potency was “inactive”.

**Q.** And the outcome [8]?
**A.** The outcome was “inactive”.

**Q.** With `CCCC(C)C1(CC)C(=O)N=C(S)NC1=O` (stereo not given) as the molecule, how does the outcome [6] read?
**A.** Its outcome is “inactive”.

**Q.** Which outcome [6] does the source give for `CCNc1nc(Cl)nc(NCC)n1` here?
**A.** Its outcome is “inactive”.

**Q.** For `CN1[C@@H]2CC[C@H]1CC(OC(=O)c1cc(Cl)cc(Cl)c1)C2` (stereo not given in full), which activation [9] is on record?
**A.** The activation was 16.3%.

**Q.** And the outcome [5]?
**A.** Its outcome is “inactive”.

**Q.** And the Potency [7]?
**A.** Its Potency is 3.16 µM (active).

**Q.** What about the Potency [10] of the same molecule?
**A.** The Potency was 3.98 µM (active).

**Q.** And the outcome [8]?
**A.** Its outcome is “inactive”.

**Q.** What does the source list for `COc1ccc(C(=O)N2CCCC2=O)cc1`?
**A.** outcome [5]: inactive; outcome [6]: inactive; outcome [8]: inactive

**Q.** For `N#Cc1nn(-c2c(Cl)cc(C(F)(F)F)cc2Cl)c(N)c1S(=O)C(F)(F)F` (stereo not given), which outcome [6] is on record?
**A.** Its outcome is “inactive”.

**Q.** With `CN(C)C(=O)Oc1cc(OC(=O)N(C)C)cc(C(O)CNC(C)(C)C)c1` (stereo not given) as the molecule, how does the outcome [6] read?
**A.** The outcome was “inactive”.

**Q.** Which Potency [1] does the source give for `Oc1c(Br)cc(Br)cc1Br` here?
**A.** Its Potency is “inactive”.

**Q.** And the Potency [2]?
**A.** Its Potency is “inactive”.

**Q.** And the Potency [3]?
**A.** Its Potency is “inactive”.

**Q.** And the Potency [4]?
**A.** The Potency was “inactive”.

**Q.** Which outcome [5] does the source give for `O=C(O)c1nn(Cc2ccc(Cl)cc2Cl)c2ccccc12` here?
**A.** Its outcome is “inactive”.

**Q.** And the Potency [7]?
**A.** Its Potency is “inactive”.

**Q.** And the Potency [10]?
**A.** Its Potency is “inactive”.

**Q.** And the outcome [8]?
**A.** Its outcome is “inactive”.

**Q.** Which Potency [1] does the source give for `CN(C)C(=S)SSC(=S)N(C)C` here?
**A.** The Potency was 0.158 µM (active).

**Q.** What about the outcome [6] of the same molecule?
**A.** Its outcome is “inactive”.

**Q.** And the Potency [2]?
**A.** Its Potency is 0.794 µM (active).

**Q.** What about the Potency [3] of the same molecule?
**A.** Its Potency is 39.8 µM (active).

**Q.** What about the Potency [4] of the same molecule?
**A.** The Potency was 20 µM (active).

**Q.** Which results are given for `COP(=O)(OC)OC=C(Cl)Cl`?
**A.** Potency [1]: inactive; Potency [2]: inactive; Potency [3]: inactive; Potency [4]: inactive

**Q.** For `Cc1ccc(N=CN(C)C=Nc2ccc(C)cc2C)c(C)c1`, which outcome [6] is on record?
**A.** Its outcome is “inactive”.

**Q.** What does the source list for `Cc1cc(C(C)(C)C)cc(C)c1CC1=NCCN1`?
**A.** Potency [7]: 5.62 µM (active); Potency [10]: 10 µM (active)

**Q.** For `Clc1ccc(CSC(Cn2ccnc2)c2ccc(Cl)cc2Cl)cc1` (stereo not given), which outcome [6] is on record?
**A.** Its outcome is “inactive”.

**Q.** Which results are given for `COC(=O)C1=CCCN(C)C1`?
**A.** outcome [5]: inactive; outcome [6]: inactive; outcome [8]: inactive

**Q.** With `C[C@H](N)[C@H](O)c1ccc(O)c(O)c1` as the molecule, how does the Potency [7] read?
**A.** Its Potency is “inactive”.

**Q.** And the Potency [10]?
**A.** The Potency was “inactive”.

**Q.** And the outcome [8]?
**A.** The outcome was “inactive”.

**Q.** Which outcome [5] does the source give for `NC(=O)CN1CCCC1=O` here?
**A.** The outcome was “inactive”.

**Q.** What about the outcome [6] of the same molecule?
**A.** The outcome was “inactive”.

**Q.** What about the outcome [8] of the same molecule?
**A.** Its outcome is “inactive”.

**Q.** Which Potency [2] does the source give for `COC(=O)C1=C(C)NC(C)=C(C(=O)OC)C1c1ccccc1[N+](=O)[O-]` here?
**A.** Its Potency is 50.1 µM (active).

**Q.** Which outcome [6] does the source give for `CCCCCCCCCCCCCCCC[n+]1ccccc1` here?
**A.** The outcome was “inactive”.

**Q.** For `Clc1ccc(C(OCCN2CCCCC2)c2ccccc2)cc1` (stereo not given), which outcome [6] is on record?
**A.** The outcome was “inactive”.

**Q.** Which activation [9] does the source give for `c1ccc2nc(N3CCNCC3)ccc2c1` here?
**A.** The activation was -4.77%.

**Q.** And the outcome [5]?
**A.** Its outcome is “inactive”.

**Q.** And the outcome [6]?
**A.** Its outcome is “inactive”.

**Q.** And the outcome [8]?
**A.** The outcome was “inactive”.

**Q.** With `Clc1ccc(CO/N=C(\Cn2ccnc2)c2ccc(Cl)cc2Cl)c(Cl)c1` as the molecule, how does the outcome [6] read?
**A.** Its outcome is “inactive”.

**Q.** With `CCCCCCCCCCCC[N+](C)(C)CCOc1ccccc1` as the molecule, how does the Potency [1] read?
**A.** Its Potency is 31.6 µM (active).

**Q.** And the Potency [3]?
**A.** Its Potency is 25.1 µM (active).

**Q.** What about the Potency [4] of the same molecule?
**A.** The Potency was 15.8 µM (active).

**Q.** Which results are given for `O=C(CCl)c1ccc(Cl)cc1Cl`?
**A.** Potency [1]: 3.98 µM (active); Potency [2]: 10 µM (active); Potency [3]: 12.6 µM (active); Potency [4]: 15.8 µM (active)

**Q.** For `C[C@@H]1C[C@@H]([C@H](O)CC2CC(=O)NC(=O)C2)C(=O)[C@@H](C)C1`, which Potency [1] is on record?
**A.** Its Potency is 1.26 µM (active) and 1.58 µM (active).

**Q.** What about the Potency [2] of the same molecule?
**A.** Its Potency is “inactive”.

**Q.** What about the Potency [3] of the same molecule?
**A.** The Potency was “inactive”.

**Q.** And the Potency [4]?
**A.** The Potency was “inactive”.

**Q.** For `CC(C)[N+](C)(CCC(C(N)=O)(c1ccccc1)c1ccccc1)C(C)C`, which outcome [6] is on record?
**A.** Its outcome is “inactive”.

**Q.** Which Potency [1] does the source give for `CC[n+]1c(-c2ccccc2)c2cc(N)ccc2c2ccc(N)cc21` here?
**A.** Its Potency is 7.94 µM (active).

**Q.** And the outcome [6]?
**A.** The outcome was “inactive”.

**Q.** What about the Potency [2] of the same molecule?
**A.** The Potency was 39.8 µM (active).

**Q.** What about the Potency [3] of the same molecule?
**A.** Its Potency is 25.1 µM (active).

**Q.** For `O=C(NC(=O)c1c(F)cccc1F)Nc1cc(Cl)c(OC(F)(F)C(F)C(F)(F)F)cc1Cl` (stereo not given), which outcome [6] is on record?
**A.** The outcome was “inactive”.
